# According to article PMC4552634, “A New Set of Chemical Starting Points with Plasmodium falciparum Transmission-Blocking Potential for Antimalarial Drug Discovery” (PLoS ONE, 2015):
# Read-outs that look alike come from different tables or passages of the source. About 3,200 (25%) of roughly 13,000 compounds showed an effect of 50% or more. The list shows a part of the results.
# System: P. falciparum stage V gametocytes
# Set-up: BacTiter-Glo ATP luminescence viability of purified stage V gametocytes in 384-well plates, per cent inhibition versus DMSO
# Details: 48 h, 5 µM, inhibitor
compound,measurement,setting,value
Cc1ccc2[nH]c3ccccc3c(=O)c2c1 [TCMDC-123947],% Inhibition,,19.38%
Cc1noc(C)c1-c1cccc(CNCc2cccc(-c3ccc(-c4nc5cccc(C)c5[nH]4)cc3)c2)c1.O=C(O)C(F)(F)F [TCMDC-133056],% Inhibition,,-10.48%
COc1cc(CCNC(=N)/C=C/c2ccc(Cl)cc2)ccc1Cl [TCMDC-137457],% Inhibition,,106.7%
COc1cc(OC)cc(C(=O)Nc2nc(-c3ccc(NC(=O)c4ccccc4)cc3)cs2)c1 [TCMDC-125112],% Inhibition,,-27.73%
COc1ccc2nc3cc(Cl)ccc3c(N)c2c1.Cl [TCMDC-125835],% Inhibition,,124.4%
Cc1cc(C(=O)CN2C(=O)NC3(CCOc4ccccc43)C2=O)c(C)n1Cc1ccco1 (centres unmarked) [TCMDC-125252],% Inhibition,,14.93%
CN1CCN(c2ncnc3ccc(NC(=O)Nc4ccc(Cl)c(Cl)c4)cc23)CC1 [TCMDC-139439],% Inhibition,,21.32%
COc1ccc(Cc2c(Cl)nc3nc(N)nc(N)c3c2C)c(OC)c1OC [TCMDC-137688],% Inhibition,,14.16%
CS(=O)(=O)Nc1cccc(-c2cnc3[nH]cc(-c4ccc(CN)cc4)c3c2)c1 [TCMDC-136218],% Inhibition,,33.32%
COc1cccc(-c2nc(Nc3ccncc3)c3ncn(C)c3n2)c1 [TCMDC-141275],% Inhibition,,49.52%
CN(C)S(=O)(=O)n1ccc2c3c(N)nc(N)nc3ccc21 [TCMDC-137973],% Inhibition,,-6.92%
CS(=O)(=O)c1cccc(-c2cnc(N)c3cc(-c4cccc(F)c4)ccc23)c1 [TCMDC-134493],% Inhibition,,8.942%
Cl.Oc1ccc(Nc2nc(N3CCCC3)c3ccccc3n2)cc1 [TCMDC-123532],% Inhibition,,79.67%
O=C(/C=C/c1ccc(Cl)c(Cl)c1)NCCCCCN1CCC(CCNC(=O)/C=C/c2ccccc2F)CC1 [TCMDC-140006],% Inhibition,,-17.66%
O=C(/C=C/c1ccc(Cl)c(Cl)c1)N1CCC(C(O)CN2CCC(c3c[nH]c4ccccc34)CC2)CC1 (centres unmarked) [TCMDC-134171],% Inhibition,,19.99%
CC(=O)C1(c2ccccc2)CCN(CCC2(c3ccc(Cl)c(Cl)c3)CN(C(=O)CC(C)C)CCO2)CC1 (centres unmarked) [TCMDC-135324],% Inhibition,,-34.64%
COc1cccc2cc(C(=O)N[C@@H](CC(C)C)C(=O)N[C@H](C=NN3CC(=O)NC3=O)CC(C)C)oc12 [TCMDC-136063],% Inhibition,,6.388%
COc1cc2c(cc1O)[C@@H]1[C@H](O)[C@@H](O)C=C3CCN(C2)[C@H]31 [TCMDC-132036],% Inhibition,,63.23%
O=C(/C=C/c1ccc(Br)cc1)NCCCCCN1CCC(c2c[nH]c3ccccc23)CC1 [TCMDC-139199],% Inhibition,,51.21%
O=C(/C=C/c1ccc(C(F)(F)F)cc1)NCCCCCN1CCN(C(=O)Nc2ccc(Cl)c(Cl)c2)CC1 [TCMDC-136094],% Inhibition,,-8.361%
O=C(Cn1c(CCc2cccc(F)c2F)nc(=O)c2cccnc21)N(Cc1ccc(-c2ccc(C(F)(F)F)cc2)cc1)C1CCN(C2CCOCC2)CC1 [TCMDC-136501],% Inhibition,,53.37%
Cc1c(CNCCCNc2nc3ccccc3[nH]2)sc(C(F)F)c1Br [TCMDC-141323],% Inhibition,,13.37%
CCCCCCOc1ccc(C(=O)NCCCC2CCN(CCCCCNC(=O)C=Cc3ccc(Cl)c(Cl)c3)CC2)cc1 [TCMDC-139575],% Inhibition,,7.423%
O=c1cc(NCCCNC(CNCCc2ccccc2)c2cc(Br)cc(Br)c2)[nH]c2ccccc12 (centres unmarked) [TCMDC-140370],% Inhibition,,-71.22%
Fc1ccc2[nH]cc(CCN3CCC(CNCc4ccccc4)CC3)c2c1 [TCMDC-131984],% Inhibition,,53.36%
O=C(NC1CCN(Cc2ccccc2O)C1)c1cccc(C(F)(F)F)c1 (centres unmarked) [TCMDC-141744],% Inhibition,,-4.979%
O=c1cc(NCCCNCc2cccc(SC(F)(F)F)c2)[nH]c2ccccc12 [TCMDC-139420],% Inhibition,,-38.07%
Cc1cc(C2CCN(CCCCNC(=O)c3ccc(-c4ccc(C(F)(F)F)cc4)cc3)CC2)c(C)cc1OCCOC1CCCCO1 (stereo not drawn) [TCMDC-138802],% Inhibition,,-43.58%
CC/N=C(/NCCCCCCN/C(=N/CC)NCc1ccccc1)NCc1ccccc1 [TCMDC-137726],% Inhibition,,-33.37%
COc1ccc(-c2ccccc2CNc2nc(NCCc3ccc(O)cc3)nc(N3CCNCC3)n2)cc1 [TCMDC-133785],% Inhibition,,16.29%
CC(C)[C@H](NC(=O)c1c(F)cccc1F)C(=O)Nc1ccc(Cc2nc3ccccc3s2)cc1 [TCMDC-125031],% Inhibition,,63.22%
CN1CCN(c2ccnc3ccc(NC(=O)Nc4cccc5c(Br)cccc45)cc23)CC1 [TCMDC-139347],% Inhibition,,3.223%
CC(C)CNCc1cccc(-c2ccc(CNC3CCN(Cc4ccccc4)CC3)cc2)c1 [TCMDC-140487],% Inhibition,,103%
COc1cccc2[nH]c(NCCCNCc3cc(Br)cc(Br)c3)nc12 [TCMDC-139984],% Inhibition,,1.75%
CO/C(=C\C=C\c1cc2cc(Cl)c(Cl)cc2[nH]1)C(=O)NCCCNC12CC3CC(CC(C3)C1)C2 [TCMDC-139077],% Inhibition,,103%
O=C(NC1CCN(c2ccnc3cc(Cl)ccc23)C1)c1ccc(F)cc1F (centres unmarked) [TCMDC-133659],% Inhibition,,10.53%
Cc1cc(N2CCCCC2)nc2ccc(NC(=O)c3cccc([N+](=O)[O-])c3)cc12 [TCMDC-124423],% Inhibition,,6.095%
CC(C)C[C@@H](/C=N/N1CCOC1=O)NC(=O)[C@H](CC(C)C)NC(=O)c1ccc(F)cc1 [TCMDC-136186],% Inhibition,,-17.2%
O=C(N1CCN(c2cccc(C(F)(F)F)c2)CC1)C(Cl)(Cl)Cl [TCMDC-125655],% Inhibition,,-5.728%
O=C(Nc1cccc(F)c1)NC1CCN(CCCCCNC(=O)C2CC2c2ccc(Cl)c(Cl)c2)CC1 (centres unmarked) [TCMDC-136248],% Inhibition,,79.62%
CCN(CCCN1CCCCC1)c1cc(C)nc(Nc2ccc(C)c(F)c2)n1 [TCMDC-132437],% Inhibition,,25.13%
Nc1nc(N)c2c(CCc3ccc(Cl)c(Cl)c3)cccc2n1 [TCMDC-141976],% Inhibition,,-2.303%
C=C[C@H]1CN2CC[C@H]1C[C@H]2[C@H](O)c1ccnc2ccc(OC)cc12 [TCMDC-123484],% Inhibition,% Inhibition,-1.615%
CC(C)(CNC(=O)C1CCN(Cc2ccc(Cl)cc2)CC1)c1nc(-c2ccc(Cl)c(O)c2)c(-c2ccncc2)[nH]1 [TCMDC-141138],% Inhibition,,-35.73%
Cc1ccc(CNC(=O)c2cnc(N3CCN(c4ccncc4)CC3)c(Cl)c2)cc1 [TCMDC-134626],% Inhibition,,3.173%
Nc1ccc2nc(C=Cc3ccc(Cl)cc3)[nH]c2c1 [TCMDC-123608],% Inhibition,,-19.77%
CN(C)Cc1ccc(-c2ccc3c(Nc4ccc(Cl)cc4F)ccnc3c2)o1 [TCMDC-138389],% Inhibition,,51.2%
CCn1c(-c2nonc2N)nc2c(-c3cccc(NC(=O)Nc4cccc(Cl)c4)c3)ncc(OCCCN)c21 [TCMDC-136193],% Inhibition,,104.3%
CCOc1ccc(Nc2nc(N)c3ccccc3n2)cc1.Cl [TCMDC-123748],% Inhibition,,31.55%
O=C(C=Cc1ccc(Cl)c(Cl)c1)NC1CCN(CCc2ccccc2)CC1 [TCMDC-134274],% Inhibition,,3.334%
CC1CN=C(c2cccc(NC(=O)Nc3cccc(C4=NCC(C)N4)c3)c2)N1 (centres unmarked) [TCMDC-137194],% Inhibition,,7.217%
c1ccc(CNCCn2c(-c3ccc4c(c3)CCO4)nc3c(N4CCCC4)cccc32)cc1 [TCMDC-134289],% Inhibition,,92.48%
CCCC(=O)NC(c1ccc(C)cc1)c1ccc2cccnc2c1O (centres unmarked) [TCMDC-123605],% Inhibition,,92.74%
CC[C@H]1CN2CC[C@@H]1C[C@H]2[C@H](O)c1cc(N2CCC(C(N)=O)CC2)nc2ccc(OC)cc12 [TCMDC-141441],% Inhibition,,-22.84%
COc1ccccc1NC(=O)Nc1cccc(-c2ccc(-c3nc4ccc(C(F)(F)F)cc4[nH]3)cc2)c1 [TCMDC-133203],% Inhibition,,-14.42%
O=C1NC(C(=O)Nc2ccccc2)C(c2ccccc2)S1 (stereo not drawn) [TCMDC-131740],% Inhibition,,2.02%
COc1ccc2nc(Nc3nc(-c4ccccn4)cs3)sc2c1 [TCMDC-125541],% Inhibition,,1.427%
O=C(n1c(-c2cc3ccccc3n2C(=O)C(F)(F)F)cc2ccccc21)C(F)(F)F [TCMDC-131570],% Inhibition,,0.2533%
O=[N+]([O-])c1ccc(NC(=NC2CCCc3ccccc32)Nc2ccccc2Br)c(O)c1 (centres unmarked) [TCMDC-139983],% Inhibition,,-2.666%
COc1ccc(Nc2nccc(-c3c(-c4cccc(NC(=O)c5c(F)cccc5F)c4)nn4ccccc34)n2)cc1Cl [TCMDC-135970],% Inhibition,,-50.42%
Cc1cccc(OCCCCON2C(N)=NC(N)=NC2(C)C)c1C [TCMDC-131662],% Inhibition,,9.727%
COc1ccc(-c2cc(C(=O)Nc3ccc4nc(-c5ccccc5)[nH]c4c3)[nH]n2)cc1 [TCMDC-134399],% Inhibition,,-1.351%
CN(C)CCOc1cc(NC(=O)Nc2ccc(-c3ccccc3)cc2Cl)ccc1I [TCMDC-139140],% Inhibition,,-41.53%
Cc1cc(NCc2ccccc2)nc(NCc2ccccc2)n1 [TCMDC-123662],% Inhibition,,26.39%
CCOC(=O)Nc1cc(-c2csc(N=C(N)N)n2)cc([N+](=O)[O-])c1 [TCMDC-137230],% Inhibition,,-82.77%
COc1cccc(CN2Cc3ccccc3OC3(CCN(Cc4c[nH]c5cnccc45)CC3)C2)c1 [TCMDC-133378],% Inhibition,,19.44%
CC1(C)N=C(N)N=C(N)N1OCCSc1ccc(Cl)c(Cl)c1 [TCMDC-131704],% Inhibition,,5.969%
O=C(Nc1ccc(N2CCCCC2)c(Cl)c1)c1ncn[nH]1 [TCMDC-123528],% Inhibition,,3.564%
